About 2,700 (4%) of roughly 68,000 compounds showed an effect of 50% or more. This is one part of a sample in which strong results are shown more often than they occur.
These molecules were tested on Plasmodium berghei (assay: Screen against P. berghei liver stage (PbLuc), transformed with Luciferase, at 2uM). Settings: tested at 2 uM.
Format: functional, HepG2
For `O=C(CC1CCCO1)NCc1ccc(Br)cc1F` (stereo unspecified), the INHIBITION was -7.89%.
In the case of `CS(=O)(=O)NC(=O)c1ccn(-c2ccccc2Cl)n1`, the INHIBITION is reported as -61.69%.
`COc1ccc(Oc2nccnc2C2CCN(C(C)=O)CC2)cc1` showed an INHIBITION of 12%.
`Cc1nn(C)c(Cl)c1C1CCCN1CC(=O)N1CCCCC1` (stereo unspecified) was tested, and the INHIBITION was -0.9%.
`O=C(Cc1ccccc1)N1CCC2(CC(=O)N(c3ccsc3)C2)C1` (stereo unspecified) gave an INHIBITION of -54.51%.
With `Cc1noc(C(C)Nc2ccc3c(c2)CCC3)n1` (stereo unspecified) the INHIBITION was -46.99%.
With `CCN1CCO[C@]2(CCC[C@H]2COCc2csc(C)n2)C1` the INHIBITION was 32.95%.
`COCC(=O)N1CCN(S(=O)(=O)c2cccs2)[C@H]2CS(=O)(=O)C[C@H]21` showed an INHIBITION of 18.77%.
For `C/C(NC(=O)c1cccs1)=C1\C(=O)C[C@@H]2[C@H]1C2(C)C`, the INHIBITION was 21.57%.
Work on `CNC(=O)c1csc(-c2cccnc2)n1` yielded an INHIBITION of 30.63%.
`CC(C)(C)n1ncc(NCC(O)c2ccccc2C(F)(F)F)c(Cl)c1=O` (stereo unspecified) showed an INHIBITION of 6.26%.
With `c1ccc(CO[C@H]2CC[C@H]3[C@H]2OCCN3CCN2CCCCC2)nc1` the INHIBITION was 27.42%.
`Cc1sc(-c2ccco2)nc1C(=O)N(CC(N)=O)C1CCCC1` was tested, and the INHIBITION was 61.82%.
Molecule `CCn1cnnc1CNC(=O)N1CCN(c2cccs2)CC1` has an INHIBITION of 54.85%.
Molecule `CC(C)c1nc(CN2CCN(C(C)c3nc(C4CC4)no3)CC2)no1` (stereo unspecified) has an INHIBITION of -42.32%.
With `Fc1ccc(CN2CCC3(CC2)CC(c2cccnc2)CO3)cc1` (stereo unspecified) the INHIBITION was -14.21%.
With `O=C(c1ccc2c(c1)OCO2)N1CCC[C@]2(C[C@H](OCC3CC3)CO2)C1` the INHIBITION was 10.43%.
In the case of `COCC(=O)NC[C@H]1C[C@@H]2CCN1C[C@@H]2c1cc(-c2cccs2)nn1C`, the INHIBITION is reported as 27.65%.
`O=C(NCC1CC1)C1CCC2(CCN(C(=O)c3cccnc3)CC2)O1` (stereo unspecified) was tested, and the INHIBITION was 22.71%.
Work on `CS(=O)(=O)CC1CCCN(C(=O)Cn2cccc(C(F)(F)F)c2=O)C1` (stereo unspecified) yielded an INHIBITION of 33.96%.
`COCCN1C[C@@H]2CC[C@H]1CN(Cc1cc(=O)c3cc(C)ccc3[nH]1)C2` showed an INHIBITION of -23.58%.
For `CNC(=O)C1(c2cnccn2)CCCN1C(=O)c1ccn(C)n1` (stereo unspecified), the INHIBITION was 43.89%.
For `Cc1cccc(NC(=O)CCC(=O)NCC(=O)c2ccccc2F)c1`, the INHIBITION was 22.31%.
`CSCCCNc1ncnc2cccc(F)c12` showed an INHIBITION of 28.79%.
`Cc1ccc(CNC(=O)N(Cc2ccccc2F)C2CC2)cn1` gave an INHIBITION of 70.41%.
`c1cnn([C@@H]2CN(Cc3nccs3)[C@@H]3CCCO[C@@H]32)c1` showed an INHIBITION of 13.61%.
With `CC(C)C(C#N)N1CCN(Cc2nccn2CC(F)(F)F)CC1` (stereo unspecified) the INHIBITION was -16.4%.
In the case of `COC(=O)[C@@H]1Cc2ncn(C)c2CN1S(=O)(=O)c1cccs1`, the INHIBITION is reported as 51.81%.
`COc1ncccc1C(=O)NCCn1cnc(C)cc1=O` was tested, and the INHIBITION was -7.16%.
Work on `CN(C)Cc1cnc2n1CCN(C(=O)Cc1ccsc1)CC2` yielded an INHIBITION of 37.51%.
Work on `N#Cc1cccc(CNC(=O)NC2CCN(CC(F)F)CC2)c1` yielded an INHIBITION of 67.51%.
Molecule `Cn1nc(C(=O)N2CCOCC2)cc1C(=O)Nc1c(Cl)cccc1Cl` has an INHIBITION of 13.45%.
Work on `N#Cc1cccc(CN2CCn3cc(Cn4cccn4)nc3C2)c1` yielded an INHIBITION of 21.42%.
Molecule `O=C(CCCn1cncn1)N1CCC2(CCCN(CC3CC3)C2=O)C1` (stereo unspecified) has an INHIBITION of 23.19%.
For `COc1ccc(CC(=O)N2CCCC(Cn3cc(CN)nn3)C2)cc1` (stereo unspecified), the INHIBITION was 12.43%.
With `O=C(O)c1cc(S(=O)(=O)Nc2cc(F)ccc2F)cc2c1OCCO2` the INHIBITION was -41.21%.
Work on `CN(C)C(=O)c1cccc(C[S+]([O-])CC(=O)NC2CCCC2)c1` (stereo unspecified) yielded an INHIBITION of -13.12%.
In the case of `CC(C)N1CC[C@H](c2nc3ccc(C(F)(F)F)cc3[nH]2)C1`, the INHIBITION is reported as 4%.
With `COCCOCCCNC(=O)c1cc(Cl)cc2cccnc12` the INHIBITION was -18.52%.
`Cc1cc(CN2CCN(C(=O)CCc3ccco3)CC2)on1` showed an INHIBITION of 19.91%.
Molecule `NCc1ccc(Oc2ccc(F)c(F)c2)cc1C(F)(F)F` has an INHIBITION of 30.1%.
Work on `O[C@H]1CCN(CC2CCOC2)[C@H]1Cc1ccncc1` (stereo partly specified) yielded an INHIBITION of 3.56%.
Molecule `CCOC(=O)N1CCC(NC(=O)c2cccc(C3CCCNC3)c2)CC1` (stereo unspecified) has an INHIBITION of 35.15%.
`O=C(Cc1cccc2ccccc12)N1CCC(Nc2cccnn2)CC1` showed an INHIBITION of -58.05%.
Molecule `Cc1nn(C)c(C)c1C1CCCN1Cc1nc(-c2cccs2)no1` (stereo unspecified) has an INHIBITION of 45.83%.
`CS(=O)(=O)NC1CCN(Cc2ccc(OCc3ccccn3)cc2)CC1` was tested, and the INHIBITION was -15.64%.
`O=S(=O)(NC1=NCN(CCc2cccs2)CN1)c1ccc(F)cc1` gave an INHIBITION of 36.15%.
Work on `Cc1[nH]c2cc(C3CCN(C(=O)c4ccccn4)CC3)nn2c(=O)c1C` yielded an INHIBITION of 9.9%.
`CCn1cnnc1CNC(=O)N1CCN(c2ccccc2OC)CC1` showed an INHIBITION of 33.61%.
Work on `CC(C)c1nnc2n1CCN(Cc1nc3c(F)cccc3[nH]1)C2` yielded an INHIBITION of 45.4%.
`COc1ccc(NC(C)c2ccc(C#N)cc2)cc1N1CCCC1=O` (stereo unspecified) was tested, and the INHIBITION was -50.8%.
`Cc1ccc2cc(CN(C)Cc3ccncn3)c(=O)[nH]c2c1` was tested, and the INHIBITION was -20.98%.
With `CN(CCc1cccs1)C(=O)Nc1ccc2c(c1)C(=O)N(C)CC2` the INHIBITION was 5.28%.
For `Cc1ccc(CC(=O)N2CCOCC2c2ncon2)cc1` (stereo unspecified), the INHIBITION was 54.99%.
With `O=C(O)c1ccccc1-n1cnc(CN2CCc3ccccc3C2)c1` the INHIBITION was 51.03%.
`Cc1cc(CNCC2CNc3ccnn3C2)no1` (stereo unspecified) was tested, and the INHIBITION was -10%.
Work on `CC(C)=CCCN1CCN(C)C2(CCC(=O)N(C)CC2)C1` (stereo unspecified) yielded an INHIBITION of 77.56%.
Work on `CC(C)c1nnc2n1CCN(CC(=O)N1CCc3ccccc3C1)C2` yielded an INHIBITION of 54.92%.
Work on `CCS(=O)(=O)N(C)c1ccc(C(=O)N2CCCC(C)C2)cc1` (stereo unspecified) yielded an INHIBITION of 62.77%.
`CC(=O)NCCNC(=O)C1(N2CCCCC2)Cc2ccccc2C1` was tested, and the INHIBITION was 10.91%.
`Cc1c(CNCCCOc2cccnc2)c2ccccc2n1CC(N)=O` gave an INHIBITION of 43.87%.
`CSCCCNC(=O)C1CCC(=O)N(C2CCCC2)C1` (stereo unspecified) gave an INHIBITION of 56.49%.
In the case of `Cc1ccc(C)c(OC(C)C(=O)NCc2cccnc2)c1` (stereo unspecified), the INHIBITION is reported as 50.98%.
In the case of `Cc1nn(C)c(C)c1-c1cnc(C2CCCN(S(C)(=O)=O)C2)cn1` (stereo unspecified), the INHIBITION is reported as 51.15%.
For `CCN(C)Cc1n[nH]c(=O)n1-c1cc(F)ccc1C`, the INHIBITION was 5.78%.
`Cc1nc(C)n(C2CCCN(C(=O)COc3ccccc3)C2)n1` (stereo unspecified) was tested, and the INHIBITION was -2.9%.
For `CC(=O)NCCNC(=O)c1cnc(-c2ccccc2)nc1`, the INHIBITION was 19.47%.
For `Cc1ccccc1CN1CCC(NCC2CNc3ccnn3C2)CC1` (stereo unspecified), the INHIBITION was -4.7%.
In the case of `CCc1ocnc1C(=O)Nc1ccc2ccn(CCN(C)C)c2c1`, the INHIBITION is reported as 53.19%.
`CC(C#N)CNS(=O)(=O)c1ccc(Br)c(F)c1` (stereo unspecified) was tested, and the INHIBITION was 64.21%.
`Cc1nccn1CCCn1cncc1-c1ccc2c(c1)CCC(C)N2C` (stereo unspecified) showed an INHIBITION of 12.29%.
For `COCCN1C[C@H]2CCN(C(=O)c3cc(C)on3)CC[C@H]2S1(=O)=O`, the INHIBITION was 63.35%.
In the case of `COCCN1CCN(Cc2csc(-c3cnn(C)c3)n2)CC1`, the INHIBITION is reported as -20.82%.
With `CSc1cc2c(cc1NC(=O)N(C)Cc1ccncc1)OCCO2` the INHIBITION was -10.36%.
`O=C(NCCCNc1ccccn1)NCC1CCS(=O)(=O)C1` (stereo unspecified) gave an INHIBITION of 41.93%.
Work on `COCCc1noc(CN2CC(n3nc(C)cc3C)C2)n1` yielded an INHIBITION of 65.39%.
`Cn1cc(C2CCCN2C(=O)Cc2n[nH]c3ccccc23)cn1` (stereo unspecified) gave an INHIBITION of 63.95%.
In the case of `CCN(c1ccc(C(=O)N2CCC(C)CC2)cc1)S(=O)(=O)CC`, the INHIBITION is reported as 9.63%.
For `Cc1nc(C)n(C2CCCN(C(=O)CCCOc3ccccc3)C2)n1` (stereo unspecified), the INHIBITION was -17.71%.
Molecule `NC(=O)N1CCC2(CCN(C(=O)c3cccnc3)CC2)C1` has an INHIBITION of -14.06%.
In the case of `CCN(Cc1nnnn1C1CC1)c1cc(C)ccc1C`, the INHIBITION is reported as 55.43%.
Molecule `COc1ccc(C(C)NCc2c[nH]nc2C)cc1OC` (stereo unspecified) has an INHIBITION of 66.4%.
In the case of `CCCc1nc(CN(CC)Cc2ccc(S(C)(=O)=O)cc2)no1`, the INHIBITION is reported as -5.31%.
For `Nc1cc(N2CCCC(COc3ccc(F)cc3)C2)nc(N)n1` (stereo unspecified), the INHIBITION was 17.48%.
`CN1CC(=O)N(c2ccccc2)CC12CCN(CC1CC1)C2` (stereo unspecified) gave an INHIBITION of -8.23%.
In the case of `CCS(=O)(=O)Cc1nc(-c2cnn3c(C)cc(C)nc23)no1`, the INHIBITION is reported as -9.94%.
`Cc1ccc(C(=O)N2CCCC(n3cncn3)C2)o1` (stereo unspecified) gave an INHIBITION of 14.17%.
`NC(=O)N1CC2(CCNCC2)c2cc(Cl)ccc21` gave an INHIBITION of 6.12%.
With `Cc1cnc(CN(C)C2CCN(Cc3ccc(Cl)s3)C2)o1` (stereo unspecified) the INHIBITION was -39.39%.
`COc1ncccc1CNCc1c(C)nn(C)c1N1CCOCC1` showed an INHIBITION of 40.24%.
`CC1CN(c2ncnc3c2cnn3C)CCN1c1nccs1` (stereo unspecified) was tested, and the INHIBITION was 57.16%.
`O=C(CCc1cccc(F)c1F)N1CCCC(n2cncn2)C1` (stereo unspecified) showed an INHIBITION of -19.35%.
Molecule `CNC(=O)CN1CC[C@H]2CN(C(=O)c3ccc(C)nc3)C[C@H]2C1` has an INHIBITION of 40.83%.
Work on `O=C(NC1CCC1)C1=NOC2(CCN(Cc3ccc(F)cc3)C2)C1` (stereo unspecified) yielded an INHIBITION of 34.13%.
`Cn1ccnc1CC1CCCN(Cc2noc(C3CC3)n2)C1` (stereo unspecified) was tested, and the INHIBITION was 11.24%.
For `Cc1ccc(CN(Cc2cc(C)no2)C2CC2)cc1`, the INHIBITION was 2.01%.
With `CO[C@H]1CC[C@H]2[C@H]1OCCN2CCOCc1ccccc1` the INHIBITION was -4.99%.
Work on `O=C(NCC1CCOCC1)c1cc(-c2ccncc2)c2cnccc2n1` yielded an INHIBITION of 10.89%.
`Cc1cnc(C(=O)N2CCc3c(nc(-c4ccncc4)[nH]c3=O)C2)cn1` gave an INHIBITION of 10.63%.
Molecule `COCCC(=O)N1CCC2(COCc3cnc(NCC4CC4)nc32)C1` (stereo unspecified) has an INHIBITION of -20.77%.
For `CC(C)N(C)Cc1ncn2c1CN(C(=O)C1CCCO1)CCC2` (stereo unspecified), the INHIBITION was 21.7%.
`CC(C)(C)C(O)CN1CCN(CCOCC(F)(F)F)CC1` (stereo unspecified) showed an INHIBITION of -17.11%.
`COCCN(C)C[C@@H]1CN(C(=O)c2cccc(C(F)(F)F)c2)C[C@@H]1CO` gave an INHIBITION of -20.58%.
Work on `COc1ccc(-c2ccc(C(=O)O)c(F)c2)c(F)c1` yielded an INHIBITION of 17.01%.
`Cc1cc(C)c(CCNC(=O)CN2CCCN(C(N)=O)CC2)c(C)c1` showed an INHIBITION of 66.74%.
With `Cc1cccc(CN2C[C@@H]3CN(C4CCOCC4)C[C@@H]3C2=O)c1` the INHIBITION was 6.22%.
